A selection: hits, their analogues and other compounds. The true share with any hit is near 11%.
Pf growth 96h: inhibits malaria parasite growth, 96 h. P. falciparum luciferase reporter growth, 96 h. Potency, µM (top dose mostly 28.7 µM), for the others: at the highest dose activity change, negative = inhibition, hits mostly inhibitors. 320,000 tested, 6.9% active
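Delayed-death screen, second-generation endpoint: infected erythrocytes, 2% hematocrit, 0.05% parasitemia final; 96 hours at 37 C, 5% CO2; luciferase detection reagent; luminescence decrease equals reduced growth.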
AMA1-RON2 inh: AMA1-RON2 (P. falciparum) interaction inhibition; AlphaScreen AMA1-biotinylated RON2 peptide binding; Potency, µM (top dose mostly 58.2 µM), for the others: at the top dose activity change, negative = inhibition, most hits filed as inhibitors; 360,000 tested, 0.2% active; AID 720542;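 note: 0% = vehicle wells and -100% = peptide control; nearly all actives have a fitted effect of over 45% in size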
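AMA1 (3D7) with his tag at 25 nM final met compounds first, then biotinylated RON2 peptide at 25 nM; detection used donor plus acceptor beads, 10 µg/mL apiece, read by AlphaScreen after 30 min at room temperature.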
Pf growth 48h: P. falciparum growth inhibition at 48 hours (one generation) | P. falciparum luciferase growth in erythrocytes, 48 h | Potency, µM (top dose mostly 28.7 µM), inactives show at the top dose activity change, negative = inhibition, most hits filed as inhibitors | 310,000 tested, 5.9% active | AID 504832
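Firefly luciferase activity from engineered P. falciparum reports growth; inhibitors lower the luminescent signal. Cultures contained 2% hematocrit erythrocytes at 0.1% final parasitemia.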
HCV inh: blocks hepatitis C virus | 340,000 tested, 3.4% active | Potency, µM (series often up to 41.8 µM), for inactives: top-dose activity change, negative = inhibition, usual class: inhibitors | Huh7.5.1 HCVcc-Cre infection, luciferase reporter, 44 h
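Compounds are dispensed onto cells plated 4 h earlier at 1,000 per well, with HCVcc-Cre virus (about 0.5 moi) added next. Following 44 h of culture, luminescent signal is measured for 15 sec after 15 min with substrate at room temperature.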
* hit, by the source's call; [ ] = dose if it differs, or a comment. Calls come from the whole dose curve; as a rule, active = well fitted curve in the direction sought with a large enough effect; inconclusive = small, poorly fitted or top-dose-only effect, or another doubt; inactive = no such curve, though single readings can be large; an effect the other way counts as inactive or inconclusive. Unless noted, % is set by controls: 0 for no effect and ±100 for the full control effect; potency is the fitted concentration of half-maximal effect.

What do the screens show for `COCCn1c(=O)c2c(nc3n2CC(C)CN3Cc2ccccc2)n(C)c1=O` (stereo not given)?
Pf growth 96h: inconclusive; AMA1-RON2 inh: 6%; Pf growth 48h: inconclusive; HCV inh: 15%

How did Cc1cccc(C)c1NC(=O)C(c1ccccc1)N1CCN(C(=O)c2ccco2)CC1 (stereo not given) do in these assays?
AMA1-RON2 inh: 8%; Pf growth 48h: inconclusive; HCV inh: -8%

What do the screens show for `COc1ccc(NC(=O)CNC(=O)C2CCCCC2)cc1OC`?
AMA1-RON2 inh: 30%; HCV inh: 11%

What do the screens show for `COc1ccc(S(=O)(=O)N2CCN(C(=O)CSC(=S)N3CCCC3)CC2)cc1`?
Pf growth 96h: inconclusive; AMA1-RON2 inh: -6%; Pf growth 48h: inconclusive; HCV inh: 19%

Results for Cc1nc([N+](=O)[O-])cn1-c1ccc(N)cc1 ?
Pf growth 96h: 12µM*; AMA1-RON2 inh: 8%; Pf growth 48h: 5%; HCV inh: -4%

Results for Cc1ccc(C(=O)N2N=C(c3ccccc3O)CC2c2ccccc2)cc1 (stereo not given) ?
Pf growth 96h: inconclusive; AMA1-RON2 inh: -6%; Pf growth 48h: 10µM*; HCV inh: 5%

What do the screens show for `CCCCc1ccc(-c2c(C#N)c(N)nc3c2CCCC3)s1`?
Pf growth 96h: 13µM*; AMA1-RON2 inh: 101%; Pf growth 48h: inconclusive; HCV inh: 13%

How did Cc1ccc(S(=O)(=O)N2CCCC2)cc1C(=O)NCc1ccccc1CN1CCCC1 do in these assays?
Pf growth 96h: inconclusive; AMA1-RON2 inh: -1%; Pf growth 48h: -29%; HCV inh: 1%

How did CCCC1=Nc2cc(C(=O)N3CCC(C(N)=O)CC3)ccc2Sc2ccccc21 do in these assays?
Pf growth 96h: inconclusive; AMA1-RON2 inh: 6%; Pf growth 48h: inconclusive; HCV inh: 7%

What do the screens show for `CCOC(=O)N1CCN(C(=O)CSc2cc(C)nc3c(-c4ccccc4OC)c(C)nn23)CC1`?
Pf growth 96h: 11%; AMA1-RON2 inh: 23%; Pf growth 48h: 4.7µM*; HCV inh: inconclusive

How did CCc1nc2c(OCCOc3ccc(F)cc3)cccn2c1N(C=O)Cc1ccccc1 do in these assays?
AMA1-RON2 inh: -4%

How did COc1ccc(C(O)c2ncc(-c3ccccc3)[nH]2)c(OC)c1 (stereo not given) do in these assays?
AMA1-RON2 inh: -5%

How did CC(C)(C)SCCNC(=O)/C=C/c1ccccc1 do in these assays?
Pf growth 96h: 10µM*; AMA1-RON2 inh: 0%; Pf growth 48h: inconclusive; HCV inh: -9%

What do the screens show for `O=S(=O)(c1ccccc1)N1CCN(c2nnc(-c3ccccc3)c3ccccc23)CC1`?
Pf growth 96h: 4.1µM*; AMA1-RON2 inh: -2%; Pf growth 48h: inconclusive; HCV inh: -13%

Results for Cc1cc(N=Cc2c(O)n(-c3cccc(C(F)(F)F)c3)c(=O)c3ccccc23)no1 ?
Pf growth 96h: inconclusive; AMA1-RON2 inh: 1%[11.6 µM]; Pf growth 48h: inconclusive; HCV inh: 4%

What do the screens show for `Nc1ccn([C@@H]2O[C@H](CNC(=O)[C@@H](Cc3cn(COCc4ccccc4)cn3)NC=O)[C@@H](O)[C@H]2O)c(=O)n1`?
AMA1-RON2 inh: 1%

Results for Cc1ccc2nc(C(=O)N3CCc4c([nH]c5ccccc45)C3c3ccccn3)cn2c1 (stereo not given) ?
Pf growth 96h: 9.3µM*; AMA1-RON2 inh: -5%; Pf growth 48h: 11%; HCV inh: 1%

Results for COc1cccc(/C=N/Nc2nccnc2Cl)c1O ?
Pf growth 96h: -3%; AMA1-RON2 inh: -32%; Pf growth 48h: inconclusive; HCV inh: 2.5µM*

Results for N=c1c(C(=O)NCc2ccco2)cc2c(=O)n3ccccc3nc2n1CCc1ccccc1 ?
AMA1-RON2 inh: -8%; Pf growth 48h: 0.93µM*; HCV inh: -23%

Results for C=CCOc1ccccc1CN1CCC(Oc2ccc(C(=O)N3CCCCC3)cc2)CC1 ?
Pf growth 96h: 10µM*; AMA1-RON2 inh: -5%; Pf growth 48h: 37%

How did O=C(Cc1cccc2ccccc12)Nc1ccc(-c2cc3ccccc3oc2=O)cc1 do in these assays?
Pf growth 96h: inconclusive; AMA1-RON2 inh: -26%; Pf growth 48h: 12µM*; HCV inh: inconclusive

Results for COc1ccc(NCC(=O)Nc2cccc(C(F)(F)F)c2)cc1S(=O)(=O)N1CCOCC1 ?
AMA1-RON2 inh: 8%; HCV inh: inconclusive

Screening data: PubChem, National Center for Advancing Translational Sciences (NCATS)
